EBV LMP1 NFkB = inhibitors of Epstein-Barr LMP1-induced NF-kappaB reporter. hit rate 0.69% among 350,000. inhibition, % at 12.5 µM. LMP1-induced NF-kappaB luciferase reporter cells, luminescence. AID 504558; in the data active = inhibition above about 41%
KKLEB tox = CF airway cell cytotoxicity counter-screen. KKLEB CF airway cells viability, ATPlite luminescence, overnight; hits give low values; cells stimulated with P. aeruginosa culture filtrate. activity change (cytotoxicity), % at 5 µM. hit rate 0.36% among 360,000;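 active = corrected activity change at or below -50% at 5 µM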
Peg3 prom inh = reduces Peg3 promoter-driven luciferase expression in HeLa | HeLa PEG-Prom luciferase reporter, luminescence, overnight | inhibition, % at 20 µM | hit rate 1.7% among 360,000;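 active = inhibition of at least 50% at 20 µM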
MITF TRPM1 inh = inhibitors of MITF-driven TRPM1 promoter in melanoma cells. SK-MEL-5 TRPM1 promoter luciferase, 24 h. inhibition, % at 12.5 µM. hit rate 0.83% among 330,000. AID 488899;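 active = mean inhibition across replicates of 60% or more, whatever share of single replicates reaches that level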
CF NFkB inh = inhibitors of cystic fibrosis induced NF-kB. KKLEB NF-kB-GFP reporter, PAF-induced, GFP fluorescence overnight. hit rate 0.86% among 360,000. inhibition, % at 5 µM. AID 588850;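 active = at least 50% inhibition at 5 µM, scaled per plate between neutral and stimulator controls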;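 note: PAF is a Pseudomonas aeruginosa culture filtrate used as stimulus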
HIF-2a block = HIF-2a inhibition. 786-0 RCC cells HIF-2a reporter, luciferase luminescence, overnight. inhibition, % at 18.8 µM. hit rate 0.72% among 360,000. AID 624352;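 active = inhibition of the luminescence signal of 40% or more relative to plate controls, in a single-dose primary screen at 18.75 µM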
Each line names hits and unclear results; the compound was inactive in the other large screens. Hits are enriched below; roughly 3% of the tested compounds scored in any of these assays.

Nc1c(C(=O)NCC2CCCO2)c2nc3ccccc3nc2n1/N=C/c1ccncc1 (configuration not stated)	Peg3 prom inh 60
Oc1c(C(Nc2cccc(C(F)(F)F)c2)c2ccncc2)ccc2cccnc12 (configuration not stated)	EBV LMP1 NFkB 53, MITF TRPM1 inh 65
CN(C)CCCN(C(=O)c1ccc2c(c1)CCCC2)c1nc2cc3c(cc2s1)OCO3	Peg3 prom inh 57
CCOC(=O)C1CCN(C(=O)c2c(C)oc3c2C(=O)c2ccccc2C3=O)CC1	CF NFkB inh 62 (no result: MITF TRPM1 inh)
CCN(CCNCC(O)COCc1ccc(Cl)cc1)c1cccc(C)c1 (configuration not stated)	Peg3 prom inh 103.2
O=C(c1cc(S(=O)(=O)NCc2ccco2)ccc1Br)N1CCOCC1	EBV LMP1 NFkB 70.9
c1ccc(-n2nnc3c(N4CCOCC4)ncnc32)cc1	EBV LMP1 NFkB 52.6
COc1ccccc1C(=O)NC(=O)CSc1nnc(SC)s1	none
CCC(C)[C@H](NC(=O)NCc1cccnc1)C(=O)OC (some centres not stated)	EBV LMP1 NFkB 51.7
CCOC(=O)c1sc(Nc2nc3c(OC)cccc3s2)cc1C	Peg3 prom inh 77.3
Cc1ccc(C)c(NC(=S)NC(NC(=O)Cc2ccccc2)C(Cl)(Cl)Cl)c1 (configuration not stated)	Peg3 prom inh 83.8
O=C(CN(Cc1ccccc1F)C(=O)c1csnn1)NC1CCCCC1	HIF-2a block 57
COc1ccc([C@@H]2[C@@H]3C(=O)N(C(C)(C)C)C(=O)[C@@H]3[C@]3(Cc4ccccc4)C(=O)N(c4ccc(Br)cc4)C(=O)N23)cc1	KKLEB tox -83, CF NFkB inh 71
O=C(CO)c1c[nH]c2ccccc12	Peg3 prom inh 107.5 (no result: EBV LMP1 NFkB, MITF TRPM1 inh)
CCc1ccc(N=c2c([N+](=O)[O-])nn(-c3ccc4c(c3)OCCO4)n2O)cc1	none
Cc1nc2nc(C)c(C)nc2nc1C	none (no result: EBV LMP1 NFkB, MITF TRPM1 inh)
COc1ccccc1/C=N/NC(=O)C(=O)Nc1ccccc1OC(F)(F)C(F)F	none
O=C1C=C(Nc2ccc(F)cc2)c2ccccc2C1=O	MITF TRPM1 inh 97, CF NFkB inh 82
O=C(C=Cc1ccccc1Cl)c1ccccc1	none
Cn1c2c(c(=O)n(C)c1=O)C(C(F)(F)F)(C(F)(F)F)N=C(c1ccccc1Cl)N2	none
COc1ccc(C(N)c2csc(Nc3cc(Oc4ccccc4)ncn3)n2)cc1 (configuration not stated)	none (no result: EBV LMP1 NFkB, MITF TRPM1 inh)
O=C(CCl)N1CCN2C(=O)c3ccccc3C12c1ccc(Cl)cc1 (configuration not stated)	Peg3 prom inh 87
CC1=C(C(=O)N(C(C)C)C(C)C)CC(CC(=O)NC2CCCC2)C(=O)N1Cc1ccc(C(C)(C)C)cc1 (configuration not stated)	none (no result: EBV LMP1 NFkB, MITF TRPM1 inh)
c1ccc(-c2nc3ccccc3[nH]2)nc1	none
O=C(OCC(O)C(O)C(O)C(SCc1ccccc1)SCc1ccccc1)c1ccccc1 (configuration not stated)	none
COc1ccc(NC(=O)c2ccc(-c3ccccc3)cc2)cc1S(=O)(=O)N1CCOCC1	EBV LMP1 NFkB 51.4
Cc1noc(C)c1S(=O)(=O)Nc1ccc2c(c1)C(=O)N([C@H](C)CO)C[C@H](C)[C@@H](CN(C)C(=O)CCCN(C)C)OCCCC[C@@H](C)O2	none (no result: MITF TRPM1 inh)
CCOC(=O)c1cc(C)sc1NC(=O)C(c1ccccc1)c1ccccc1	none
COC1CC(N)C2OC(c3ccccc3)OCC2O1 (configuration not stated)	none (no result: MITF TRPM1 inh)
CCCC(O)(c1ccc(Cl)cc1)C(CN1CCOCC1)c1ccccc1 (configuration not stated)	Peg3 prom inh 57.3
COc1ccc2nc(C)cc(N/N=C/c3cccc(OC)c3O)c2c1	Peg3 prom inh 111, MITF TRPM1 inh 82
O=C1C(Cl)=C(NCCc2ccccc2)C(=O)c2ccccc21	Peg3 prom inh 63, MITF TRPM1 inh inconclusive
Cn1cc([N+](=O)[O-])c(C(=O)Nc2ccc(-c3nc4ccccc4[nH]3)cc2)n1	none
Cc1ccc(NC(=O)CC2Nc3ccccc3NC2=O)cc1Cl (configuration not stated)	KKLEB tox -52
CN(C)c1ccc(Cc2cc3c(O)ccc(O)c3cc(Cc3ccc(N(C)C)cc3)c2=O)cc1	HIF-2a block 48.4
COC(=O)[C@]12CCCCC=C1N(CCc1ccc(OC)c(OC)c1)C(=O)[C@H](CC(=O)NCc1ccccc1)C2	none (no result: EBV LMP1 NFkB, KKLEB tox, Peg3 prom inh, MITF TRPM1 inh, CF NFkB inh)
COc1cc(CN2C[C@@H](CO)O[C@@H](n3cnc4c(NC5CCC5)ncnc43)C2)cc(OC)c1OC	none (no result: EBV LMP1 NFkB, MITF TRPM1 inh)
COc1cc(OC)c2ccc(=O)oc2c1C(CCN1CCCC(C)C1)c1ccc(N(C)C)cc1 (configuration not stated)	none
COc1ccc(OC)c(N/C(C)=C/C(=O)c2ccccc2)c1	none
COc1ccc(CC(N)c2csc(Nc3ccc(C(=O)c4ccccc4)cc3)n2)cc1 (configuration not stated)	Peg3 prom inh 65.7 (no result: EBV LMP1 NFkB, MITF TRPM1 inh)
COc1cc(CNC(=O)c2cc(-c3cc(F)ccc3OCC3CCCO3)n[nH]2)cc(OC)c1 (configuration not stated)	none (no result: EBV LMP1 NFkB, MITF TRPM1 inh)
CCn1c(-c2ccccc2)c(C(=O)CCl)c2ccccc21	KKLEB tox -102, MITF TRPM1 inh 73, CF NFkB inh 106
COC(=O)N1CCCCC1c1cc(C(=O)Nc2cccc3c2CCCC3)no1 (configuration not stated)	none (no result: EBV LMP1 NFkB, MITF TRPM1 inh)
O=C1c2ccccc2C(=O)c2c(NCCCN(CCO)CCO)cccc21	Peg3 prom inh 59
Cc1c(C(=O)N2CCN(Cc3ccc4c(c3)OCO4)CC2)sc2ncnc(N3CCN(c4ccccc4F)CC3)c12	Peg3 prom inh 58.1
CC(C)Cn1c(-c2cccc(S(=O)(=O)N3CCOCC3)c2)n[nH]c1=S	EBV LMP1 NFkB 71
COCCNC(=O)C1CCCN(C(=O)COCc2ccccc2)CC1 (configuration not stated)	none (no result: EBV LMP1 NFkB, MITF TRPM1 inh)
Cc1ccc(NC(=O)c2ncn(CCCNCC3CCCO3)n2)cc1C (configuration not stated)	none
CC(C)(C)S(=O)(=O)/C(C#N)=C/c1cccn1S(=O)(=O)c1ccccc1	none (no result: EBV LMP1 NFkB, MITF TRPM1 inh)
CCN1CCc2c(sc(NC(=O)c3ccc(S(=O)(=O)N4CCCC4)cc3)c2C(=O)NC)C1	Peg3 prom inh 65.0, MITF TRPM1 inh 74.3
Cc1cccn2c(=O)c3cc(C(=O)NC4CCCC4)c(=N)n(CCc4ccccc4)c3nc12	Peg3 prom inh 69.2
CNS(=O)(=O)c1cccc(C(=O)OCC(=O)c2c(N)n(Cc3ccccc3)c(=O)n(C)c2=O)c1	none
C=CCNC1=C(Cl)C(=O)c2ccccc2C1=O	MITF TRPM1 inh 63
CCCCN(C(=O)c1cc(-c2ccc(F)cc2)nc2ccccc12)c1c(N)n(CCCC)c(=O)[nH]c1=O	MITF TRPM1 inh 69.5
COC(=O)c1cc(=O)n(CCc2ccc(OC)cc2)c(=Nc2ccc(F)c(Cl)c2)s1	Peg3 prom inh 82
S=C(NCCSCc1ccc(Cl)cc1Cl)Nc1ccccc1	none
